Of roughly 7,900 targets only a part is listed; those with a hit were picked by preference. About 0.6% of all pairs of compound and target were hits.
Tests used:
Experiment in all cases: log2 fold change, soluble protein after heating vs DMSO (PISA); higher = thermal stabilisation; K562 cells, 10 uM, 30 min; active = over 0.2 and 3.5 SD of the protein, either way, in both replicates (recomputed)
[1] = compound: C1=CC=C(C=C1)[C@H](COC2=CC3=C(C=C2)NC(=O)N3)NC(=O)C4=CC=CN(C4=O)CC5=CC(=C(C=C5)F)F
Method in brief: (§1)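 Quantification of soluble protein used TMTpro 16plex LC-MS/MS, with channel sums equalised. Samples were the supernatant after 21,000xg for 90 min of pooled aliquots from K562 cells (2×10^6 cells/mL) treated with 10 μM compound for 30 min, heated for 3 min over 48°C-58°C, and extracted in PBS with 0.5% NP-40 at 4°C. Values, from duplicates, describe thermal stability against control samples on a log2 fold-change scale.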

[2] = compound: CC1=C(SC2=C1C(=N[C@H](C3=NN=C(N32)C)CC(=O)N)C4=CC=C(C=C4)Cl)C
Method in brief: as §1

[3] = compound: CC1=C2C(=CC=C1)N=C(N(C2=O)C3=CC=CC=C3C)CN4C=NC5=C(N=CN=C54)N
Method in brief: as §1

[4] = compound: Cc1sc2c(c1C)C(c1ccc(Cl)cc1)=N[C@@H](CC(=O)OC(C)(C)C)c1nnc(C)n1-2
Method in brief: as §1

[5] = compound: c1ccc([C@@H]2C[C@H]2NC2CCNCC2)cc1
Method in brief: as §1

Measured: log2 fold change

CMTM3 (UniProt Q96MX0)
UniProt Q96MX0, sequence (Q96MX0 whole entry, looked up): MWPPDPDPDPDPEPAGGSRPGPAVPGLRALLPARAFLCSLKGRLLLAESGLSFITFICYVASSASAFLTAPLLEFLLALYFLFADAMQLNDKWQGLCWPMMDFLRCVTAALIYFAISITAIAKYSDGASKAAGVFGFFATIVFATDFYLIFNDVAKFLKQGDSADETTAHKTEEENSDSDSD
inactive: [1] -0.179 | [2] -0.001 | [3] -0.056 | [4] 0.044 | [5] 0.081

CSNK1A1 (UniProt P48729)
UniProt P48729, sequence (P48729 whole entry, looked up): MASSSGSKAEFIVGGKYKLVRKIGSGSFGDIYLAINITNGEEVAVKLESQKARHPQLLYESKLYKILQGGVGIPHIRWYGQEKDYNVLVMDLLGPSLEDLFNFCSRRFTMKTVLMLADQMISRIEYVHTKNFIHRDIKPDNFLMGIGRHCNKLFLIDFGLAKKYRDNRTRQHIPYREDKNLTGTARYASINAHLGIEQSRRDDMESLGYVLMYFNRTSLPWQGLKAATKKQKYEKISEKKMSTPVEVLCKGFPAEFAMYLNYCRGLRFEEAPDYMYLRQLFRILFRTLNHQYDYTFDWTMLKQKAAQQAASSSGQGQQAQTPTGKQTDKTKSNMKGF
inactive: [1] 0.048 | [2] 0 | [3] 0.008 | [4] 0.046 | [5] 0.02

CKB (UniProt P12277)
inactive: [1] -0.1 | [2] 0.01 | [3] 0.038 | [4] -0.022 | [5] -0.118

CAVIN1 (UniProt Q6NZI2)
UniProt Q6NZI2, sequence (Q6NZI2 whole entry, looked up): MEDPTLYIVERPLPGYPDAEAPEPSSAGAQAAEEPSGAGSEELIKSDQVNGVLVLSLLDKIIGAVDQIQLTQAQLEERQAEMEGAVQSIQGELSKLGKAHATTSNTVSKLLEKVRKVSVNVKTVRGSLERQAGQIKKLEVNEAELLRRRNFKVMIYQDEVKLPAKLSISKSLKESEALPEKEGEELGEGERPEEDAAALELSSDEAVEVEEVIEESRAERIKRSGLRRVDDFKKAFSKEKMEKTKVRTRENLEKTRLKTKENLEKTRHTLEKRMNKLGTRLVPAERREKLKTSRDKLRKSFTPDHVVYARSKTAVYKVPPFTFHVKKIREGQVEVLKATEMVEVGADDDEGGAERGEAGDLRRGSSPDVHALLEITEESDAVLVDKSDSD
inactive: [1] 0.017 | [2] -0.127 | [3] -0.103 | [4] 0.101 | [5] 0

CCDC9 (UniProt Q9Y3X0)
inactive: [1] -0.019 | [2] -0.012 | [3] -0.118 | [4] 0.091 | [5] 0.041

CA8 (UniProt P35219)
inactive: [1] 0.006 | [2] 0.059 | [3] 0.052 | [4] 0.025 | [5] -0.045

CLPTM1L (UniProt Q96KA5)
inactive: [1] -0.011 | [2] 0.013 | [3] 0.024 | [4] -0.145 | [5] 0.01

CCNK isoform 4 (UniProt O75909)
inactive: [1] 0.045 | [2] -0.115 | [3] 0.015 | [4] 0.103 | [5] 0.069

CIT isoform 4 (UniProt O14578)
UniProt O14578, sequence (O14578 whole entry, looked up): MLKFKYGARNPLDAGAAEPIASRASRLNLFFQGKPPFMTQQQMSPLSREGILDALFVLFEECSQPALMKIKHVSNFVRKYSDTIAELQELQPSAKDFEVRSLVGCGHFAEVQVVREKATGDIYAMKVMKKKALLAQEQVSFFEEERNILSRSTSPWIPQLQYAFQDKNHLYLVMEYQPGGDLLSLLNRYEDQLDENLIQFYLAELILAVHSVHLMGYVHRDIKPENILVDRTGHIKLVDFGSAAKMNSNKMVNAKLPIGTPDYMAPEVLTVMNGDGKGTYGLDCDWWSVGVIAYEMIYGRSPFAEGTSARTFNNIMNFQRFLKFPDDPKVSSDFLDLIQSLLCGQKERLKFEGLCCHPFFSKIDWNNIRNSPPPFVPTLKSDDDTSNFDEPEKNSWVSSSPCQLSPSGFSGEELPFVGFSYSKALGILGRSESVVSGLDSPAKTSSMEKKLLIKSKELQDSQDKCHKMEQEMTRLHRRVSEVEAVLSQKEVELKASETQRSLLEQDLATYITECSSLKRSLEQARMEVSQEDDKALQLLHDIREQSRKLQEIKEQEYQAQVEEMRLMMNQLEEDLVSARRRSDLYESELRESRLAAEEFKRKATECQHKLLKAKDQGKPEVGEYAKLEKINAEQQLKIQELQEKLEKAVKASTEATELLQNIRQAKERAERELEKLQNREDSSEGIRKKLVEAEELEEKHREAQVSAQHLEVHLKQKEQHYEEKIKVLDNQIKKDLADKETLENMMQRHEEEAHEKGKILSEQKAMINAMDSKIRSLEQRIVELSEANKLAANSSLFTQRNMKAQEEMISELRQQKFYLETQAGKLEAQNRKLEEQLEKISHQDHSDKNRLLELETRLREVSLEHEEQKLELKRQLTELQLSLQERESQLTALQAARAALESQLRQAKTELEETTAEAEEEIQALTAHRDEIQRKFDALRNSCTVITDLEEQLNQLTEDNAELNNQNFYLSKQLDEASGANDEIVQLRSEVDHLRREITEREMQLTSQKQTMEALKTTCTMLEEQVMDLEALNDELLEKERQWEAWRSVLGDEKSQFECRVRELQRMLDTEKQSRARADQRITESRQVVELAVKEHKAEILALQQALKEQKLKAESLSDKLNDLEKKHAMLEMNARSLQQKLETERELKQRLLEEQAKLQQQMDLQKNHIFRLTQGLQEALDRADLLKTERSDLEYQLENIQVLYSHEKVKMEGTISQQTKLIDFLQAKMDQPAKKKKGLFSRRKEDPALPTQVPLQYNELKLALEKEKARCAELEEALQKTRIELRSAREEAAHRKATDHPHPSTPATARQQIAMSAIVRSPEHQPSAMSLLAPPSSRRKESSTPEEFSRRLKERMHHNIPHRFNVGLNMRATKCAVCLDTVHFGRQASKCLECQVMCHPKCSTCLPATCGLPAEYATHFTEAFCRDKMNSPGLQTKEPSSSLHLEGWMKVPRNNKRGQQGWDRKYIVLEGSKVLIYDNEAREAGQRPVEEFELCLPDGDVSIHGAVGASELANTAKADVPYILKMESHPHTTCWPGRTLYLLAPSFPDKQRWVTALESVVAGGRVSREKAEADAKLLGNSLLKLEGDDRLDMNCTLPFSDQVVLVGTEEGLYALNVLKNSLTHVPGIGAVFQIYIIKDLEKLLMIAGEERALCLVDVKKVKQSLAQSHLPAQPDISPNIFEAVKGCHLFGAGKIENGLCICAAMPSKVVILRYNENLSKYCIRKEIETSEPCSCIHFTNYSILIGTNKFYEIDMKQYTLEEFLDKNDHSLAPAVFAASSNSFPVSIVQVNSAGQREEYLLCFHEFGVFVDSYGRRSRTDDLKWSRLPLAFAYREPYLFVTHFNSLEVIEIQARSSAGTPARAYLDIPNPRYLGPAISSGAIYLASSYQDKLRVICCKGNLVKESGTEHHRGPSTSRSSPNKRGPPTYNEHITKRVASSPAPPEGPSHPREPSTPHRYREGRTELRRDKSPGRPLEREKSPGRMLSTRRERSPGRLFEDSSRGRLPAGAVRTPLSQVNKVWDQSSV
inactive: [1] -0.055 | [2] 0.002 | [3] 0.001 | [4] -0.011 | [5] 0.009

COPS3 (UniProt Q9UNS2)
inactive: [1] 0.011 | [2] 0.001 | [3] 0 | [4] -0.007 | [5] -0.005

CNTN4 (UniProt Q8IWV2)
UniProt Q8IWV2, sequence (Q8IWV2 whole entry, looked up): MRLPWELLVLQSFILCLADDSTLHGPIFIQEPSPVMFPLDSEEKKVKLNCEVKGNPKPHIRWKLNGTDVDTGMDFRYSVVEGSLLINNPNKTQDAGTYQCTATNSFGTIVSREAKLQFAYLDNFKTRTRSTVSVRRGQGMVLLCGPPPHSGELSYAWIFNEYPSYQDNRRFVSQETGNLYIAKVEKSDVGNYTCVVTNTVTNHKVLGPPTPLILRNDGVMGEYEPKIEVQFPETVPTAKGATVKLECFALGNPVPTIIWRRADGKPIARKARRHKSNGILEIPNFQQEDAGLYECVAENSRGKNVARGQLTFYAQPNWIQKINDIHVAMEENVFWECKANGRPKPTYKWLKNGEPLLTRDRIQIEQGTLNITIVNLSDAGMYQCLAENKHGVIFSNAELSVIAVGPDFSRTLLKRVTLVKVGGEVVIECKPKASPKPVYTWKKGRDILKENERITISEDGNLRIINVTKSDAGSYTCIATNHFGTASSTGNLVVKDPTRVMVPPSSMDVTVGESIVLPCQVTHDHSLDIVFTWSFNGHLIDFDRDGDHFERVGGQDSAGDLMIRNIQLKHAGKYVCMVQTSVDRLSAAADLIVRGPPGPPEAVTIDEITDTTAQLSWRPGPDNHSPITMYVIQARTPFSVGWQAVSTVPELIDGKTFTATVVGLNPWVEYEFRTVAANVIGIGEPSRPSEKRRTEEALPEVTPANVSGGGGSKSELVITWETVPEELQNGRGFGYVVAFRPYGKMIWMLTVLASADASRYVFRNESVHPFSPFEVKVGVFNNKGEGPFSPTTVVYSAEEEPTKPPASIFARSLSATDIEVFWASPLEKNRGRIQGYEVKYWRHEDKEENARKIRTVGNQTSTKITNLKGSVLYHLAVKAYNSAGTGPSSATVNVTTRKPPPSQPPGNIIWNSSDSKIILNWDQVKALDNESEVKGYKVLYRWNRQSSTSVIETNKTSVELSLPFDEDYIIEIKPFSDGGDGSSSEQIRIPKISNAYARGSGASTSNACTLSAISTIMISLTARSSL
inactive: [1] 0.093 | [2] 0.154 | [3] 0.103 | [4] -0.075 | [5] -0.106

CPD (UniProt O75976)
inactive: [1] 0.008 | [2] 0.014 | [3] 0.044 | [4] -0.013 | [5] 0.053

CDC37L1 (UniProt Q7L3B6)
UniProt Q7L3B6, sequence (Q7L3B6 whole entry, looked up): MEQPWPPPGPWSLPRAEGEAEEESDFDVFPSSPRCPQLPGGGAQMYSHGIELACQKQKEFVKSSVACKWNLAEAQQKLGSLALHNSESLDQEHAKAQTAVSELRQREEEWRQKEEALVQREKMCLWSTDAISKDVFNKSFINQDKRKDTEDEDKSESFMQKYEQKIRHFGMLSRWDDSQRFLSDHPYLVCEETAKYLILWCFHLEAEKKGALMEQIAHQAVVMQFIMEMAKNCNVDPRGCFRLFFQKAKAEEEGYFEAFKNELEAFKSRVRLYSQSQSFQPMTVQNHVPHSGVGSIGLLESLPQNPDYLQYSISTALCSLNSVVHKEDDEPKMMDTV
inactive: [1] -0.009 | [2] 0.026 | [3] 0.087 | [4] 0.337 | [5] 0.02

CETN3 (UniProt O15182)
UniProt O15182, sequence (O15182 whole entry, looked up): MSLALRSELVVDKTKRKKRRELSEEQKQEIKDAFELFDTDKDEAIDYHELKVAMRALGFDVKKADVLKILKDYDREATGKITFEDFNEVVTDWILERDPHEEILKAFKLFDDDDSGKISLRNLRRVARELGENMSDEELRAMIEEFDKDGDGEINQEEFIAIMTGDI
inactive: [1] 0.019 | [2] -0.055 | [3] 0.109 | [4] 0.008 | [5] -0.014

CHCHD2 (UniProt Q9Y6H1)
UniProt Q9Y6H1, sequence (Q9Y6H1 whole entry, looked up): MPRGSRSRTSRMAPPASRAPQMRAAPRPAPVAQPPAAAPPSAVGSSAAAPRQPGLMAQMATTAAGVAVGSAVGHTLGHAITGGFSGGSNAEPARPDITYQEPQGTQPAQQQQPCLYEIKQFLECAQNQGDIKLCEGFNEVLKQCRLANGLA
inactive: [1] -0.016 | [2] 0.082 | [3] -0.007 | [4] -0.065 | [5] -0.011

CNOT2 (UniProt Q9NZN8)
inactive: [1] 0.024 | [2] -0.014 | [3] 0.056 | [4] 0.031 | [5] -0.002

COASY isoform 2 (UniProt Q13057)
inactive: [1] -0.03 | [2] 0.054 | [3] 0.053 | [4] -0.037 | [5] -0.021

CDK12 (UniProt Q9NYV4)
inactive: [1] 0.102 | [2] -0.425 | [3] -0.103 | [4] 0.112 | [5] 0.008

C4A (UniProt P0C0L4)
inactive: [1] -0.158 | [2] -0.067 | [3] 0.127 | [4] -0.101 | [5] -0.01

CDK5 (UniProt Q00535)
inactive: [1] -0.015 | [2] 0.087 | [3] -0.003 | [4] -0.023 | [5] -0.005

CDC25B isoform 4 (UniProt P30305)
inactive: [1] 0.107 | [2] 0.009 | [3] 0.101 | [5] -0.024

CCDC82 (UniProt Q8N4S0)
inactive: [1] -0.018 | [2] 0.056 | [3] 0.033 | [4] 0.043 | [5] 0.004

CAMKK2 (UniProt Q96RR4)
inactive: [1] -0.047 | [2] 0.388 | [3] 0.023 | [4] 0.019 | [5] 0.149

CHAC2 (UniProt Q8WUX2)
UniProt Q8WUX2, sequence (Q8WUX2 whole entry, looked up): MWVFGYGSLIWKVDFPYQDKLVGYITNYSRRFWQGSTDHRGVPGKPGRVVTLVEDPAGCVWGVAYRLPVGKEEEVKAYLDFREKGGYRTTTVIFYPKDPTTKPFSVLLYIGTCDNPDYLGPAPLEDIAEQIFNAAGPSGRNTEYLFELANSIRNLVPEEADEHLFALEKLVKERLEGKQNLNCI
inactive: [1] -0.036 | [2] -0.034 | [3] -0.034 | [4] 0.008 | [5] 0.027

From the supplement of paper PMC10849652
